Bioassay records deposited in PubChem BioAssay by National Center for Advancing Translational Sciences (NCATS).
IMPase Li inh = IMPase inhibition in cells with lithium potentiation. CHO-M1 cells, IP1 TR-FRET (IP-One), carbachol + lithium. Potency, µM (doses to about 59.4 µM), for the others: top-dose activity, negative = IMPase inhibition, hits mostly inhibitors. 0.35% of 210,000 active;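 also: IP1 builds up when IMPase is blocked and the TR-FRET signal falls; potency is read from the fitted curve at half-maximal effect; plate controls were basal vehicle for no effect and high inhibitor control for full effect; nearly all actives have a fitted effect of over 50% in size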
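Lithium-sensitised IP1 accumulation assay; M1-expressing CHO cells treated 30 min at 37C with compound. Competitive antibody detection by time-resolved FRET followed a 10 min room-temperature lysis step.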
15-hLO-2 inh = 15-hLO-2 (ALOX15B) enzyme inhibition; O15296; purified 15hLO-2, xylenol orange hydroperoxide absorbance; Potency, µM (series often up to 57.1 µM), for the others: top-dose activity change, negative = inhibition, most hits filed as inhibitors; 0.56% of 110,000 active; AID 881; also: potency is read from the fitted curve at half-maximal effect; nearly all actives have a fitted effect of over 60% in size
Target sequence (O15296 whole entry, looked up): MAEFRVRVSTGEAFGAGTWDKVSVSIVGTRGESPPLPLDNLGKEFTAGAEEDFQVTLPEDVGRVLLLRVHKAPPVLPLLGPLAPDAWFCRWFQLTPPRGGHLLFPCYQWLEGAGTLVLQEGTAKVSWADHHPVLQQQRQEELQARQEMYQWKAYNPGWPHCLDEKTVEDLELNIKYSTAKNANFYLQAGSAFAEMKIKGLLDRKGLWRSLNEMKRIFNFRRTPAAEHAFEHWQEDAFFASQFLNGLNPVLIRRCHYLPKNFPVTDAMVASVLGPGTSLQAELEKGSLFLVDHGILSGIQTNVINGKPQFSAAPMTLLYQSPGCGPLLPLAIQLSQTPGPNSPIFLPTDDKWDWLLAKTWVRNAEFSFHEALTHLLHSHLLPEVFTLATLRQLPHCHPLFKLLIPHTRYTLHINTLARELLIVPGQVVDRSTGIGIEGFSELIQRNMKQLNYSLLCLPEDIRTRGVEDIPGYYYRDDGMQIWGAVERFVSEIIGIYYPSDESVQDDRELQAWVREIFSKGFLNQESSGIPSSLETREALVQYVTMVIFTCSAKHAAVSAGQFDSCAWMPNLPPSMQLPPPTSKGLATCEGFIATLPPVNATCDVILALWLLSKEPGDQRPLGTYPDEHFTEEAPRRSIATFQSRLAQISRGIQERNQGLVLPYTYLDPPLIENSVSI
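Read-out: hydroperoxide product oxidises ferrous iron, measured as xylenol orange complex via the 573-to-405 nm absorbance ratio after 30 min. Reaction: 50 nM enzyme, 15 min compound preincubation, 45 uM arachidonic acid, 90 min RT, Hepes pH 7.5 with Triton X-100.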
IMPase inh = membrane-permeable compound that blocks inositol monophosphatase; P97697; CHO-M1 cells, IP1 accumulation, HTRF TR-FRET ratio; inhibition (IP1 accumulation), % at 46.1 µM; 120,000 tested, under 10 active; AID 901; active = well fitted curve in the direction sought with a large enough effect in the signal ratio, not every such curve was filed as active; inconclusive = small, poorly fitted or top-dose-only effect, or a change in a side signal; inactive = no such curve, though single readings can be large or run the other way; the % refers to the signal ratio;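 also: cells stimulated with carbachol in lithium chloride buffer; plate controls were DMSO basal wells for no effect and reference inhibitor wells for full effect; higher means more IMPase inhibition seen as more IP1 and lower FRET ratio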
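Seeded CHO-M1 cells were dosed with compound at up to 46 uM, stimulated with carbachol for 30 min, then lysed in IP-One detection reagents. Higher IP1 lowers the TR-FRET signal.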
ALOX12 inhib = inhibitors of human 12-lipoxygenase (ALOX12); P18054; purified 12-hLO, xylenol orange hydroperoxide absorbance; Potency, µM (highest dose often 57.1 µM), inactives show top-dose activity change, negative = inhibition, usual class: inhibitors; AID 1452; 0.12% of 150,000 active; also: potency is read from the fitted curve at half-maximal effect; nearly all actives have a fitted effect of over 55% in size
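Purified human 12hLO (150 nM), preincubated 15 min with compound, then 40 uM arachidonic acid for 30 min, room temperature, Hepes pH 7.0 with 0.01% Triton X-100. Hydroperoxide detected by ferrous iron/xylenol orange; 573/405 nm absorbance ratio gives reaction progress.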
PNC inhibitor = perinucleolar compartment assembly inhibition; PC3M PTB-GFP, PNC prevalence imaging, 16 h; active compounds read low; activity change (PNC), negative = inhibition, % at 10 µM; 3.1% of 140,000 active;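 active = readout at or below -70, meaning at least 70% loss of cells showing the perinucleolar compartment, a nuclear body marking cancer cells; inconclusive = readout between -30 and a set limit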;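 also: plate controls were DMSO wells for no effect and camptothecin positive control wells for full effect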
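Read-out is percentage of cells bearing a perinucleolar compartment, from automated 20x imaging of fixed, Hoechst-stained PC3M PTB-GFP cells. Cells were seeded 4 h, then exposed 16 h to compound (23 nl of library stock) in duplicate plates.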
An asterisk follows results filed as active; u = inconclusive; x = no result shown; [ ] = remark or other dose. The full list was thinned out, with hits kept by preference. Unless noted, calls follow the shape of the dose curve; as a rule, active = well fitted curve in the direction sought with a large enough effect; inconclusive = small, poorly fitted or top-dose-only effect, or another doubt; inactive = no such curve, though single readings can be large; an effect the other way counts as inactive or inconclusive. Unless noted, % is scaled to controls: 0 for no effect and ±100 for the full control effect.

SMILES	IMPase Li inh	15-hLO-2 inh	IMPase inh	ALOX12 inhib	PNC inhibitor
O=C(NC1CCCCC1)C(c1cccs1)N(Cc1cccs1)C(=O)c1ccco1 (stereo not given)	22%[38.3 µM]	-1%	7	-8%	-9
O=C(CN1CCN(c2ccccc2)CC1)Nc1nnc(-c2ccccc2)s1	-7%[38.3 µM]	-11%	2	6%	-4
COc1cc2c(cc1OC)[C@H](C)N(CC1C(=O)O[C@@H]3C[C@@]4(C)CCC[C@H](C)[C@@]45OC5[C@H]13)CC2 (stereo not given in full)	19%	x	x	x	x
COc1ccc(-c2nc(-c3ccccc3)oc2NC(C)C)cc1	8%	x	x	-2%	x
CCOc1cccc(NC(=O)CSc2nc(C)c3c(c2C#N)CCCC3)c1	4µM*	-10%	u	0%	31
COc1ccc(N2C(=O)CC(NCCNc3ccc([N+](=O)[O-])cn3)C2=O)cc1 (stereo not given)	-4%	x	x	-1%	-100*
Cc1cc(NC(=O)CSc2nc(C(C)C)nc3ccccc23)no1	13µM*	1%	-14	1%	-26
O=C(O)CCCC(=O)Nc1ccc(Br)cc1	-9%[38.3 µM]	2%	9	-1%	-100*
O=C(O)CCCC(=O)Nc1ccc(Cl)cc1	3%	x	x	x	x
COC(=O)c1cccc(NC(=O)c2cccnc2)c1	-9%[38.3 µM]	-5%	4	2%	80
Cn1c(=NC(=O)COc2ccccc2)sc2ccccc21	13µM*	x	x	x	x
Cc1cc(C)cc(NC(=O)c2ccc(S(=O)(=O)C(F)F)cc2)c1	-3%	x	2	-3%	-29
Cc1nc2sccn2c(=O)c1CCN1CCC(=C(c2ccc(F)cc2)c2ccc(F)cc2)CC1	25%	67%	17	-8%	-115*
COc1ccc(CNc2nc(-c3ccccc3CN(C)C)nc3ccccc23)c(OC)c1	16%	62%	x	-3%	x
c1cc(NC2CC2)nc(-c2ccoc2)n1	-3%	7%	x	x	x
C=CC[C@@H]1[C@H](O)CC[C@@]2(C)[C@H]1CC[C@@H]1[C@@H]2CC[C@]2(C)C([C@H](C)CCCC(C)C)CC[C@@H]12 (stereo not given in full)	4%	x	x	x	x
Cc1cc(Cl)c(S(=O)(=O)NCc2ccccc2)cc1OCC(N)=O	0%[38.3 µM]	4%	-8	6%	-113*
N#C/C(=C/c1ccc(N2CCCCC2)o1)c1cccc(F)c1	30%[38.3 µM]	10µM*	0	-25%	22
O=S(=O)(NCC1CCCO1)c1ccc(S(=O)(=O)N2CCc3ccccc3C2)cc1 (stereo not given)	34%[38.3 µM]	5%[11.4 µM]	1[1.84 µM]	0%	-107*
CCCn1c(-c2ccc(F)cc2)nc2c(NCCN(C(C)C)C(C)C)nc(C)nc21	14%	4%	x	2%	x
CC(=O)N1CC=CC1(CC(C)C)C(=O)NCCc1c[nH]c2ccccc12 (stereo not given)	4%	-6%	x	1%	-88*
Cc1ccc(S(=O)(=O)NCCOc2nc(N(C)C)nc(N3CCOCC3)n2)cc1	23%[38.3 µM]	3%	3	-6%	-93*
CC1CCN(C(=O)CN2C(=O)c3cccc4cccc(c34)C2=O)CC1	4%	x	x	x	x
O=C(CSc1ccc(-c2nc3ccccc3[nH]2)cn1)Nc1ccc2c(c1)OCCO2	8.9µM*	6%[11.4 µM]	0[1.84 µM]	-4%	u
COC(=O)c1ccc(NC(=O)C2CCCN2S(=O)(=O)c2ccc(C)cc2)cc1 (stereo not given)	8%	x	-2	-10%	-119*
Cc1cccc(NC(=O)NCc2ccc3c(c2)cc(C)n3C)c1	u	-10%	u	12%	-108*
Fc1ccc(NC(=S)NCCc2ccccc2)c(F)c1F	32%[38.3 µM]	u	1	16µM*	-19
O=C(O)CCSc1ncnc2nc[nH]c12	-7%	-3%[11.4 µM]	x	-3%[11.4 µM]	x
